# Source: PubChem BioAssay (EPA / NIEHS)
# “And” between values parts separate entries of the source, which are not always exact repeats. Equal entries are not always repeated. The source made the active and inactive calls. The calls were made as follows: active = hit-call score of the fitted dose curve at least 0.9, where 1 is the maximum; inactive = score below 0.9.
# Read-out: Secreted IgG (sIgG), gene 3500
# Test: BSK_BT_sIgG: BioMAP Diversity Plus: BT Assay for Secreted IgG (sIgG) Biomarker Activity (AID 2284226)
# Settings: primary human B cells with PBMC
# Procedure: BSK_BT is a cell-based, multiplexed-readout assay that uses B cell and peripheral blood mononuclear cells, a human vascular primary cell co-culture, with measurements taken at 24 hours after chemical dosing in a microplate: 96-well plate.BSK_BT_sIgG is an assay component measured in the BSK_BT assay. It measures secreted IgG related to regulation of gene expression using ELISA technology.Data from the assay component BSK_BT_sIgG was analyzed at the endpoint, BSK_BT_sIgG, in the positive analysis fitting direction relative to DMSO as the negative control and baseline of activity. Using a type of cytokine quantitation reporter, gain or loss-of-signal activity can be used to understand protein changes. To generalize the intended target to other relatable targets, this assay endpoint is annotated to the 'immunoglobulin' intended target family, where the subfamily is 'IgG'.
# The levels of cell surface (or secreted, indicated by the prefix "s") biomarker endpoints were measured by ELISA. Overt cytotoxicity to cells in confluent adherent cultures (all systems other than the BT system) was assessed by measuring total protein levels using sulforhodamine B (SRB) staining in parallel cultures at the time of biomarker measurements, indicated as SRB endpoints. For proliferation assays for adherent cell types, individual cell types are cultured at sub-confluence and relative cell numbers quantified by SRB staining at time points optimized for each system (48 h: 3C and CASM3C systems; 72 h: BT and HDF3CGF systems; 96 h: SAg system). SRB was performed by staining cells with 0.1% SRB after fixation with 10% TCA and reading wells at 560 nm.Viability and proliferation of PBMC (T cells) was quantified by Alamar Blue reduction for the SAg and BT systems. For PBMC viability (referred to as PBMC Cytotoxicity within the assay endpoint names), cells were plated (75,000/well in a 96-well plate) and then chemical samples added for 1 h before addition of activators, SEB and TSST-1 (20 ng/mL final concentration each). Cells were incubated for 90 h. Then, Alamar Blue (20 uL/well) (Invitrogen, Cat DAL1100) was added for 6 h, and the plates were read with a fluorescence microplate reader at 546/580 nm (excitation/emission). For PBMC proliferation, cells were plated and activated as above but incubated for only 16 h prior to addition of Alamar Blue. Plates were read after 6 h.
SMILES,outcome,AC50
Cc1cccc(O)c1C,inactive,–
FC(F)(F)C(F)(F)C(F)(F)C(F)(F)C(F)(F)C(F)(F)I,inactive,–
C[Si](C)(C)C(F)(F)C(F)(F)C(F)(F)F,inactive,–
FC(F)=C(F)C(F)(F)C(F)(F)C(F)(F)C(F)(F)C(F)(F)C(F)(F)F,inactive,–
FC(F)C(F)(F)COCC1CO1 (stereo not drawn),inactive,–
O=C(Cl)C(F)(F)C(F)(F)C(F)(F)C(=O)Cl,inactive,–
S=P(N1CC1)(N1CC1)N1CC1,–,2.71 µM (active)
OCCC(F)(F)C(F)(F)C(F)(F)C(F)(F)F,inactive,–
O=S(=O)(O)CCC(F)(F)C(F)(F)C(F)(F)C(F)(F)C(F)(F)C(F)(F)F,inactive,–
OCc1c[nH]c2ccccc12,–,30.8 µM (active)
FC(F)(F)COC(OCC(F)(F)F)OCC(F)(F)F,inactive,–
OC(O)(C(F)C(O)(O)C(F)(F)F)C(F)(F)F,–,32.6 µM (active) and 39.1 µM (active)
NCC(F)(F)C(F)(F)C(F)(F)C(F)(F)F,inactive,–
